Reference: ChEMBL document CHEMBL3433997, “St. Jude Leishmania screening dataset” (2016)

Tests used:
Type in all cases: functional
[1] = target: Solute carrier family 2, facilitated glucose transporter member 1 (Homo sapiens) (UniProt P11166); experiment: ST_JUDE_LEISH: Cytotoxicity at 2uM final concentration against transgenic Leishmania Mexicana promastigotes LmGLUT1 that are glucose transport deficient and complemented with the human glucose transporter GLUT1. Activity is measured by DNA content using SYBR green in vitro
Solute carrier family 2, facilitated glucose transporter member 1 (Homo sapiens), sequence (P11166 whole entry): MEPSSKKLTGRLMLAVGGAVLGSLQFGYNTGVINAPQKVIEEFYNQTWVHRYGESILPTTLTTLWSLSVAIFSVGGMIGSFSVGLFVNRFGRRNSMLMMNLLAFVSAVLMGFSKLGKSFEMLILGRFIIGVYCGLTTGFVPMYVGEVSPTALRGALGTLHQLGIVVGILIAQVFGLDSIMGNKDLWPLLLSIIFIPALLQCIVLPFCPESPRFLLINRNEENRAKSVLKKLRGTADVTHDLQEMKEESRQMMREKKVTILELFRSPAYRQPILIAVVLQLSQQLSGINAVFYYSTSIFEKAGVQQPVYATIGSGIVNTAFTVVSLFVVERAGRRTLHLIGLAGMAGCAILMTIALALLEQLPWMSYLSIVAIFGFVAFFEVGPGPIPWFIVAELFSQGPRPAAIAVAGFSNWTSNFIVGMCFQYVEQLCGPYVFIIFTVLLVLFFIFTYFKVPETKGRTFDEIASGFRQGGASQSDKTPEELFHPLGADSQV

[2] = target: Hexose transporter 1 (Plasmodium falciparum) (UniProt O97467); experiment: ST_JUDE_LEISH: Cytotoxicity at 2uM final concentration against transgenic Leishmania Mexicana promastigotes LmPfHT that are glucose transport deficient and complemented with the Plasmodium falciparum hexose transporter. Activity is measured by DNA content using SYBR green in vitro
[3] = target: Glucose transporter (Leishmania mexicana) (UniProt O61059); experiment: ST_JUDE_LEISH: Cytotoxicity at 2uM final concentration against transgenic Leishmania Mexicana promastigotes LmGT2 that are glucose transport deficient and complemented with the L. Mexicana glucose transporter 2. Activity is measured by DNA content using SYBR green in vitro

| Structure (SMILES) | inhibition [1] [%] | inhibition [2] [%] | inhibition [3] [%] |
| --- | --- | --- | --- |
| Cc1cccc2nc(-c3ccc(-c4ccc(NC(=O)NCc5cccc(F)c5)cc4)cc3)[nH]c12 | 11.4 | 12.2 | 10.3 |
| CCN1CCC(N(CCCCCCCCc2ccc(C(F)(F)F)cc2)C(=O)Cn2c(CCc3cccc(F)c3F)cc(=O)c3ccccc32)CC1 | 8.91 | 9.52 | 4.76 |
| O=C(Nc1cccc(CN2CCCN(Cc3ccc4c(c3)OCO4)CC2)c1)c1cc2ccccc2s1 | -0.41 | -0.3 | -3.63 |
| Nc1c2c(nc3ccccc13)C(=Cc1ccc(O)cc1)CCC2 | 5.91 | 8.35 | 2.9 |
| CCN(CC)CCN(Cc1ccc(-c2ccc(C(F)(F)F)cc2)cc1)C(=O)Cn1c(CCc2cc(F)c(F)c(F)c2)nc(=O)c2ccccc21 | 9.62 | 9.17 | 8.54 |
| COc1cccc(NC(=O)Nc2cc(C)nc3ccccc23)c1 | 4.17 | 3.94 | 2.43 |
| CC(CCCCCC(=O)Nc1ccc(CC(C)NCCc2cccc(Cl)c2)cc1)NCCc1cccc(Cl)c1 (stereo unspecified) | 12.9 | 10.6 | 9.83 |
| COc1ccc(Nc2nc(C)cc(NC3CCCC3)n2)cc1 | 29.2 | 26.2 | 17.7 |
| O=S(=O)(NCCN1CCCC1)c1cccc(-c2cccc(CNCc3ccc(F)cc3)c2)c1 | 0.2 | 2.85 | -2.32 |
| COc1ccc(-c2csc(N(CCCN(C)C)C(=O)c3cc4c(C)nn(-c5ccccc5)c4s3)n2)cc1 | 0.66 | -0.63 | 2.84 |
| Oc1ccc(CCNCCCCCCNCCCc2ccc(Cl)cc2)cc1O | 2.83 | 4.13 | 4.05 |
| CC(C)CNCc1cccc(-c2cccc(CNCCCN3CCN(C)CC3)c2)c1 | 2.03 | 0.17 | 4.44 |
